We go through 25 compounds from the supplement of paper PMC8285479.

Counter-ions that a name gives are not always drawn. ± gives the standard deviation of the averaged measurements. Over roughly 1,900 compounds, “normalised cell viability (NPI; 0 = phenylarsine oxide control, 1 = DMSO control)” has its median near 1; the lowest 2% begin near 0.039. The full list was thinned out, with the lowest values kept by preference.

This experiment concerns NCI-H1944. Kind of experiment: normalised cell viability (NPI; 0 = phenylarsine oxide control, 1 = DMSO control) (fraction of DMSO control); NCI-H1944 is a non-small cell lung cancer line; higher = more viable cells (less compound toxicity). Conditions: 6 days.
Where [1] appears, read: glucocorticoid arm: hydrocortisone 2.75 uM co-treatment, compound 1 µM.
Setting [2] is: glucocorticoid arm: hydrocortisone 2.75 uM co-treatment, compound 5 µM.
Setting [3] is: glucocorticoid arm: hydrocortisone 2.75 uM pre-treated 2 days and continued, compound 1 µM.
Setting [4] is: glucocorticoid arm: hydrocortisone 2.75 uM pre-treated 2 days and continued, compound 5 µM.
[5] abbreviates: glucocorticoid arm: vehicle, compound 1 µM.
Where [6] appears, read: glucocorticoid arm: vehicle, compound 5 µM.
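Also: CTB read-out in 384-well plates, triplicate wells, NPI normalised per plate against 1 µM phenylarsine oxide (0) and 0.1% DMSO (1) controls.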

Regarding `O=C1c2c(O)cc(O)cc2O[C@H](c2ccc(O)c(O)c2)[C@H]1O` (racemic) [(±)-Taxifolin], the normalised cell viability reads like this: under setting [1], 1.01 ± 0.013; under setting [2], 0.995 ± 0.0078; under setting [3], 1.02 ± 0.035; under setting [4], 1.01 ± 0.012; under setting [5], 1.017 ± 0.0058; under setting [6], 1.017 ± 0.0058.

For the compound `CO[C@@]12[C@H](COC(N)=O)C3=C(C(=O)C(C)=C(N)C3=O)N1C[C@@H]1N[C@@H]12` [Mitomycin; Mitomycin C], the normalised cell viability runs as follows: under setting [1], 1 ± 0.013; under setting [2], 0.00117 ± 0.0012; under setting [3], 1.017 ± 0.0058; under setting [4], 0.0028 ± 0.00069; under setting [5], 0.9803 ± 0.0055; under setting [6], 0.000408 ± 0.00038.

Take `O=C1c2c(O)ccc(O)c2C(=O)c2c(NCCNCCO)ccc(NCCNCCO)c21` [Mitoxantrone; Mitoxantrone dihydrochloride]: the normalised cell viability is, setting by setting: under setting [1], 0.181 ± 0.0045; under setting [2], 0.00493 ± 0.00072; under setting [3], 0.65 ± 0.012; under setting [4], 0.0166 ± 0.0015; under setting [5], 0.0328 ± 0.004; under setting [6], 0.00403 ± 0.00087.

As to `O=C1c2ccccc2C(=O)c2c(NCCc3ccc(O)cc3)ccc(NCCc3ccc(O)cc3)c21`, the normalised cell viability runs as follows: under setting [1], 1.01 ± 0.012; under setting [2], 1.02 ± 0.038; under setting [3], 1.01 ± 0.012; under setting [4], 1.012 ± 0.0075; under setting [5], 1.01 ± 0.0063; under setting [6], 1.022 ± 0.0098.

For `O=C1c2c(O)ccc(O)c2C(=O)c2c(NCCNCCO)ccc(NCCNCCO)c21` [Mitoxantrone dihydrochloride], the normalised cell viability is, setting by setting: under setting [1], 0.00888 ± 0.0019; under setting [2], 0.00352 ± 0.00052; under setting [3], 0.145 ± 0.013; under setting [4], 0.155 ± 0.0095; under setting [5], 0.00324 ± 0.00091; under setting [6], 0.00617 ± 0.003.

Turning to `O=C(NCc1cccc(O)c1)Nc1nc(-c2ccncc2)cs1`, the normalised cell viability is, setting by setting: under setting [1], 0.994 ± 0.01; under setting [2], 0.978 ± 0.021; under setting [3], 1.01 ± 0.014; under setting [4], 0.971 ± 0.035; under setting [5], 0.984 ± 0.0069; under setting [6], 0.816 ± 0.054.

As to `C=C/C(C)=C/[C@@]1(C)SC(=O)C(C)=C1O` [Thiolactomycin], the normalised cell viability under setting [1] is 0.992 ± 0.0056; the normalised cell viability under setting [2] stood at 0.961 ± 0.021; the normalised cell viability under setting [3] is 1 ± 0.026; the normalised cell viability under setting [4] was 0.848 ± 0.23; the normalised cell viability under setting [5] amounted to 0.9883 ± 0.0015; the normalised cell viability under setting [6] came out at 0.998 ± 0.012.

As for `C=CCN1CCc2c(cc(O)c(O)c2Cl)C(c2ccccc2)C1` (racemic) [(±)-Chloro-APB hydrobromide], the normalised cell viability turned out to be 0.9917 ± 0.0072 under setting [1]; 1.02 ± 0.01 under setting [2]; 0.989 ± 0.0061 under setting [3]; 1 ± 0.011 under setting [4]; 0.9943 ± 0.0021 under setting [5]; 0.99467 ± 0.00058 under setting [6].

As for `N#C/C(=C\c1ccc(-c2cc(Cl)ccc2Cl)o1)C(=O)Nc1cccc2ncccc12`, the normalised cell viability was 0.971 ± 0.01 under setting [1]; 0.978 ± 0.035 under setting [2]; 0.984 ± 0.018 under setting [3]; 0.991 ± 0.014 under setting [4]; 0.9887 ± 0.0078 under setting [5]; 0.989 ± 0.012 under setting [6].

Consider `O=C(/C=C/C#Cc1cccc(NS(=O)(=O)c2ccccc2)c1)NO` [Oxamflatin], for which the normalised cell viability runs as follows: under setting [1], 0.974 ± 0.015; under setting [2], 0.599 ± 0.44; under setting [3], 0.992 ± 0.019; under setting [4], 0.901 ± 0.11; under setting [5], 0.843 ± 0.17; under setting [6], 0.509 ± 0.54.

For the compound `COc1cccc(NC(=O)/C=C/c2ccc(Cl)cc2)c1`, the normalised cell viability reads like this: under setting [1], 0.953 ± 0.015; under setting [2], 0.884 ± 0.026; under setting [3], 0.992 ± 0.029; under setting [4], 0.941 ± 0.023; under setting [5], 0.9757 ± 0.0093; under setting [6], 0.9683 ± 0.0067.

As to `O=C(/C=C/c1cccc(S(=O)(=O)Nc2ccccc2)c1)NO` [Belinostat (PXD101)], the normalised cell viability runs as follows: under setting [1], 0.9767 ± 0.0051; under setting [2], 0.0174 ± 0.0036; under setting [3], 1.02; under setting [4], 0.114 ± 0.0036; under setting [5], 0.575 ± 0.067; under setting [6], 0.00153 ± 0.00067.

On to `N[C@H](C(=O)O)[C@H]1C[C@@H]1C(=O)O` [(2S,1'S,2'S)-2-(carboxycyclopropyl)glycine], for which the normalised cell viability is, setting by setting: under setting [1], 0.99 ± 0.0046; under setting [2], 0.979 ± 0.019; under setting [3], 0.994 ± 0.0095; under setting [4], 0.978 ± 0.015; under setting [5], 0.9847 ± 0.0055; under setting [6], 0.9883 ± 0.0097.

Turning to `COC(=O)[C@]12CCC(C)(C)C[C@H]1[C@H]1C(=O)C=C3[C@@]4(C)C=C(C#N)C(=O)C(C)(C)[C@@H]4CC[C@@]3(C)[C@]1(C)CC2` [Bardoxolone Methyl], the normalised cell viability is, setting by setting: under setting [1], 0.00114 ± 0.00058; under setting [2], 1.08 ± 0.01; under setting [3], 0.00366 ± 0.0014; under setting [4], 1.1 ± 0.015; under setting [5], 0.00138 ± 0.00077; under setting [6], 0.858 ± 0.022.

Regarding `N.N.N.N.N.N.N.N.N.N.N.N.N.N.O.O.[Cl-].[Cl-].[Cl-].[Cl-].[Cl-].[Cl-].[Ru+4].[Ru+5].[Ru+5]` [Ruthenium red], the normalised cell viability under setting [1] turned out to be 0.991 ± 0.01; the normalised cell viability under setting [2] was found to be 0.974 ± 0.021; the normalised cell viability under setting [3] is 1.01 ± 0.027; the normalised cell viability under setting [4] came out at 0.987 ± 0.023; the normalised cell viability under setting [5] came to 0.995 ± 0.0052; the normalised cell viability under setting [6] came to 0.973 ± 0.0087.

For the compound `CC(C)(C)NCC(O)COc1cccc2[nH]c(=O)[nH]c12` (racemic), the normalised cell viability under setting [1] is 0.9973 ± 0.0023; the normalised cell viability under setting [2] came to 0.974 ± 0.014; the normalised cell viability under setting [3] was 0.992 ± 0.015; the normalised cell viability under setting [4] was 0.988 ± 0.0076; the normalised cell viability under setting [5] turned out to be 0.9853 ± 0.0067; the normalised cell viability under setting [6] came out at 0.985 ± 0.0053.

With `CC1c2cccc(O)c2C(O)=C2C(=O)C3(O)C(O)=C(C(N)=O)C(=O)C(N(C)C)C3C(O)C21` (stereo not given) [Doxycycline hydrochloride], the normalised cell viability was determined as 1 under setting [1]; 0.9303 ± 0.0093 under setting [2]; 0.99 ± 0.014 under setting [3]; 0.945 ± 0.018 under setting [4]; 0.9897 ± 0.0067 under setting [5]; 0.9743 ± 0.006 under setting [6].

Regarding `COC(=O)C(C)(N)Cc1ccc(O)cc1` (racemic) [alpha-Methyl-DL-tyrosine methyl ester hydrochloride], the normalised cell viability under setting [1] stood at 1.004 ± 0.01; the normalised cell viability under setting [2] is 1.01 ± 0.034; the normalised cell viability under setting [3] came out at 1.01 ± 0.023; the normalised cell viability under setting [4] was 0.999 ± 0.011; the normalised cell viability under setting [5] amounted to 0.9943 ± 0.0057; the normalised cell viability under setting [6] was 1.004 ± 0.0098.

In the case of `Cc1cc(C(=O)NOCCO)c(Nc2ccc(I)cc2F)n(C)c1=O`, the normalised cell viability by setting is: under setting [1], 0.614 ± 0.018; under setting [2], 0.565 ± 0.035; under setting [3], 0.66 ± 0.011; under setting [4], 0.672 ± 0.037; under setting [5], 0.286 ± 0.014; under setting [6], 0.279 ± 0.013.

Regarding `Cn1c(=O)c(F)c(Nc2ccc(I)cc2F)c2c(=O)n(C[C@@H](O)CO)cnc21`, the normalised cell viability is, setting by setting: under setting [1], 0.641 ± 0.035; under setting [2], 0.629 ± 0.043; under setting [3], 0.772 ± 0.028; under setting [4], 0.757 ± 0.042; under setting [5], 0.329 ± 0.013; under setting [6], 0.226 ± 0.025.

For the compound `CCCNC[C@H](O)COc1ccccc1C(=O)CCc1ccccc1` [(S)-(-)-propafenone hydrochloride], the normalised cell viability came to 0.99967 ± 0.00058 under setting [1]; 0.9747 ± 0.0047 under setting [2]; 1.02 ± 0.026 under setting [3]; 1.02 ± 0.015 under setting [4]; 0.9967 ± 0.0058 under setting [5]; 0.995 ± 0.005 under setting [6].

Regarding `Cc1nc(C#Cc2ccnc(Cl)c2)c(C)n1-c1ccc(OC(F)(F)F)cc1`, the normalised cell viability by setting is: under setting [1], 0.993 ± 0.021; under setting [2], 0.992 ± 0.01; under setting [3], 0.983 ± 0.015; under setting [4], 0.9747 ± 0.004; under setting [5], 1 ± 0.017; under setting [6], 1 ± 0.014.

Consider `O=S(=O)(NCCNCC=Cc1ccc(Br)cc1)c1cccc2cnccc12`, for which the normalised cell viability under setting [1] was 0.985 ± 0.012; the normalised cell viability under setting [2] turned out to be 0.985 ± 0.025; the normalised cell viability under setting [3] amounted to 1.03 ± 0.01; the normalised cell viability under setting [4] was found to be 1.007 ± 0.0058; the normalised cell viability under setting [5] turned out to be 1.002 ± 0.0072; the normalised cell viability under setting [6] was 0.968 ± 0.016.

As for `Cc1ccccc1N1CCN(S(=O)(=O)C[C@]23CC[C@H](C[C@@H]2NC(=O)[C@@H](N)CCS(C)(=O)=O)C3(C)C)CC1` [L-368,899 hydrochloride], the normalised cell viability runs as follows: under setting [1], 0.99 ± 0.017; under setting [2], 0.986 ± 0.024; under setting [3], 0.998 ± 0.013; under setting [4], 1.01 ± 0.023; under setting [5], 0.9847 ± 0.0035; under setting [6], 0.9993 ± 0.0095.

For `COC[C@H](NC(=O)c1cnc(C)s1)C(=O)N[C@@H](COC)C(=O)N[C@@H](Cc1ccccc1)C(=O)[C@@]1(C)CO1` [Oprozomib (ONX 0912)], the normalised cell viability was 0.208 ± 0.051 under setting [1]; 0.0253 ± 0.0081 under setting [2]; 0.7 ± 0.017 under setting [3]; 0.301 ± 0.021 under setting [4]; 0.0106 ± 0.0015 under setting [5]; 0.00109 ± 0.00065 under setting [6].
